Data as given in PubChem BioAssay AID493056 (National Center for Advancing Translational Sciences (NCATS), 2011).
Screen size: about 360,000 compounds; about 2,400 (0.67%) were called active. This is one part of a sample in which actives are shown more often than they occur. Values without a mark were called inactive. No stated cut-off is given here; in the data, active means enhancement above about 30%; inactive means the rest.

Each compound was assayed against Thyrotropin-releasing hormone receptor (Homo sapiens) (UniProt P34981) (assay: qHTS for Small Molecule Agonists and Allosteric Enhancers of Human TRH Receptor: Primary Screen for Enhancers). Conditions: TRHR cells, fluo-8 calcium fluorescence, EC20 TRH enhancement; at 2 µM; active compounds read high.
Sequence of Thyrotropin-releasing hormone receptor (Homo sapiens) (P34981 whole entry, looked up): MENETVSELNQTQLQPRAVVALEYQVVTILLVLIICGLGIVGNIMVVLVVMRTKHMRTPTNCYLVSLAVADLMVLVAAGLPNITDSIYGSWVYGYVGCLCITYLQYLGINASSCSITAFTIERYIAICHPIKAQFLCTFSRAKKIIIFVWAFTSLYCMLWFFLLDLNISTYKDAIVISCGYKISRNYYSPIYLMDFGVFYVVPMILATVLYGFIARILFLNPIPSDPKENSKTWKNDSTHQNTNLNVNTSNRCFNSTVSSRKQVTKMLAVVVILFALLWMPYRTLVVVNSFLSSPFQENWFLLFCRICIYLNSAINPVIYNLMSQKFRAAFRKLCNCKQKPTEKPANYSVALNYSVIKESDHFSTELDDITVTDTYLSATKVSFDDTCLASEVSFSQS
Procedure, shortened: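 TRHR-expressing cells loaded with fluo-8 calcium dye were read kinetically (ex 480/em 530) during compound addition, then stimulated with an EC20 of TRH (10 nM final). Enhancement of the Gq-mediated intracellular calcium response was scored.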
Further: 0% is about no effect.

SMILES	enhancement
CN(C(=O)CSc1nnc(NC(=O)Nc2ccccc2)s1)c1ccccc1	-6.25%
Cn1c(=O)n(Cc2c(F)cccc2Cl)c(=O)c2c1nc1n2CCN1c1ccc(F)cc1	0.582%
Cc1c(C(=O)NCc2ccccc2Br)oc2ccc3c(c12)C(=O)CC(C)(C)O3	-2.29%
Cc1c(CNC2CCCCC2)c(C(=O)O)c(C)n1Cc1cccc(Cl)c1	-4.62%
c1cnc(N2CCN(c3ccc4ccccc4n3)CC2)nc1	45.5% (active)
O=C(CN1CCN(c2ccccn2)CC1)NCc1cccs1	17.1%
Cc1cc(C)c2oc(C(=O)Nc3ccc(S(=O)(=O)N4CCCCCC4)cc3)cc(=O)c2c1	48.6% (active)
N#CN1CCC(NC(=O)c2ccc(F)cc2)CC1	1.17%
CCCn1c2ccccc2c2cnn(CC(=O)NCCCOC(C)C)c(=O)c21	10.8%
Cc1ccc(CN(C(=O)COc2ccc(Cl)cc2C)C2CCS(=O)(=O)C2)o1 (stereo unspecified)	1.47%
O=C(CC1CCCCC1)NCc1ccco1	14.2%
COc1ccc(-c2cc(C(=O)Nc3sc4c(c3C(N)=O)CCCC4)no2)cc1	10.2%
Cc1ccc(C)c(CN2C(=O)c3ccccc3S(=O)c3ccc(C(=O)N4CCOCC4)cc32)c1 (stereo unspecified)	30.5% (active)
O=S(=O)(c1ccccc1)c1nc(-c2ccc(Cl)cc2Cl)oc1N1CCCCC1	2.85%
COc1ccc(NC(=O)CC2SC(N3CCCCC3)=NC2=O)cc1OC (stereo unspecified)	1.49%
Cc1nc2nc(SCC(=O)NC3CCC(C)CC3)nn2c(C)c1Cc1ccccc1Cl (stereo unspecified)	3.16%
O=C(c1ccc2c(c1)N(Cc1ccccc1F)C(=O)c1ccccc1S2(=O)=O)N1CCOCC1	16.1%
Cc1cccn2c(=O)c3cc(C(=O)NC4CCCCC4)sc3nc12	44.3% (active)
Cc1ccc2oc3c(c(=O)c2c1)C(c1ccc([N+](=O)[O-])cc1)N(CCCN1CCOCC1)C3=O (stereo unspecified)	-0.734%
COc1cc(OC)cc(C(=O)Nc2ccc3nc(Nc4cccc(C(F)(F)F)c4)cc(C)c3c2)c1	-5.96%
CCn1c(SCC(=O)N(C)C2CCS(=O)(=O)C2)nnc1-c1cccs1 (stereo unspecified)	2.93%
CN(CC(=O)Nc1ccccc1C(F)(F)F)C(=O)Cc1ccccc1F	1.5%
COc1ccc(CCn2ccc(O)c(Cc3ccc(Cl)cc3Cl)c2=O)cc1OC	54.5% (active)

SMILES	enhancement
Cc1ccc(CCNC(=O)c2ccc3c(c2)nc2n3CCC(C)C2)cc1 (stereo unspecified)	-2.39%
COc1ccc(N(C(=O)CNC(=O)c2ccco2)C(C(=O)NCC2CCCO2)c2ccccc2)cc1Cl (stereo unspecified)	-16.4%
Cc1ccc(NC(=O)CSc2nc3c([nH]c4ccccc43)c(=O)n2-c2ccccc2)c(C)c1	39.6% (active)
COc1ccc(NC(=O)Cn2c(=O)n(CCC(C)C)c(=O)c3cccnc32)cc1Cl	5.35%
Cc1nnc(SCC(=O)NCc2ccccc2Cl)c2nn(-c3ccccc3)c(C)c12	4.74%
CC1CC(C)CN(C(=O)CCNC(=O)Cn2cnc3ccccc3c2=O)C1 (stereo unspecified)	2.77%
COc1ccc(C2COC(=O)C2=N)c(NC(=O)c2ccccc2)c1 (stereo unspecified)	-7.29%
COc1ccc(-n2cnnc2SCC(=O)Nc2cccc(S(N)(=O)=O)c2)cc1	17.5%
COc1ccc(NC(=O)CSc2nc(C)cs2)cc1	33.7% (active)
Cc1noc(C)c1-c1ccc2ncnc(NCc3ccc(F)c(F)c3)c2c1	-4.49%
CCOc1ncccc1C(=O)OCC(=O)N1c2ccccc2CC1C (stereo unspecified)	156% (active)
O=C(C1CCN(C2CCN(Cc3cccc4c3OCO4)CC2)CC1)N1CCOCC1	2.59%
Cc1nnc(N2CCCC(C(=O)NCCN(C)C)C2)c2nn(-c3ccccc3)c(C)c12 (stereo unspecified)	1.94%
Cc1cccc(Cn2c(CN3CCC(C(=O)NCc4ccccc4Cl)CC3)cc3ccccc32)c1	-3.11%
CCc1ccccc1NC(=O)CSc1nc(C)c(C(=O)Nc2ccccc2)c(-c2ccc(Cl)cc2)c1C#N	-0.268%
O=C(NCc1ccc2c(c1)OCO2)C12CC3CC(CC(C3)C1)C2	-3.78%
Cc1ccc(Cl)c(OCC(=O)NN2CCN(C)CC2)c1	1.82%
COc1cccc(NC(=O)CN2C(=O)c3ccccc3Sc3ncccc32)c1	2.38%
CCOc1cccc2cc(-c3cn4c(n3)sc3cc(C)ccc34)c(=O)oc12	-0.977%
O=C(CN1CCOCC1)Nc1ccccc1	2.28%
CCOc1ccc(NC(=O)COc2ccc(C(=O)NC3CCCc4ccccc43)cc2OC)cc1 (stereo unspecified)	3.25%
Cc1cc(C(=O)CCl)c(C)n1CC1COc2ccccc2O1 (stereo unspecified)	45.8% (active)
COc1cccc(-n2ccn(CC(=O)NCc3ccc(C)cc3)c(=O)c2=O)c1	6.62%

SMILES	enhancement
CCOC(=O)c1sc(NC(=O)/C=C/c2ccc(C(C)C)cc2)c(C(=O)OCC)c1C	0.66%
Cc1ccccc1-c1nc2cc(NC(=O)c3cccc(OCCC(C)C)c3)ccc2o1	-6.29%
Cc1cc(NS(=O)(=O)c2ccc3oc(=O)c4ncn(C)c4c3c2)ccc1Br	-12.1%
CCc1ccc(S(=O)(=O)Nc2ccc(C)c(NS(C)(=O)=O)c2)cc1	2.33%
Cc1cc(-c2ccccc2)n2nc(C)c(-c3ccccc3)c2n1	-0.179%
Cc1ccc(C)c(NC(=O)CSC2=Nc3ccccc3N=C(c3ccc(F)cc3)C2)c1	-0.667%
O=C(Nc1ccccc1N1CCOCC1)c1ccncc1	6.76%
COc1ccc(OC)c(-c2noc(N3CCN(c4cc(Cl)ccc4C)CC3)n2)c1	-2.59%
O=C(Cn1cnc2ccccc2c1=O)NCC1COc2ccccc2O1 (stereo unspecified)	38.9% (active)
CCC(=O)Nc1ccccc1C(=O)N1CCN(Cc2ccccc2)CC1	8.38%
C[N+](C)(C)CCNC(=O)c1cc[n+](Cc2ccccc2)c(/C=N/O)c1	40.4% (active)
CC1CCN(C(=O)COC(=O)c2cc(=O)[nH]c3ccccc23)CC1	-7.78%
Cc1ccc(CN2CCc3nc(N4CCN(C)CC4)ncc3C2)cc1	-1.43%
CCc1cc2c(cc3c(=O)n(CC(=O)N4CCN(c5cc(Cl)ccc5C)CC4)nc(CC)n32)s1	-2.18%
Cc1ccc(NC(=O)COC(=O)CNC(=O)c2ccc(Cl)cc2Cl)cc1S(=O)(=O)N1CCOCC1	1.95%
O=C1NC(c2cc3c(cc2Cl)OCO3)Oc2ccccc21 (stereo unspecified)	5.25%
CCCNC(=O)c1ccc(N2CCC3(CC2)CC(c2ccc(Cl)cc2)=NO3)c([N+](=O)[O-])c1	0.894%
Cc1c(CN2CCC(CO)(CCOc3ccccc3)CC2)[nH]c2ccc(Cl)cc12	35.6% (active)
Cc1csc(SCC(=O)Nc2sccc2C#N)n1	-4.36%
CCOc1ncccc1C(=O)OCC(=O)NC1CC1	6.62%
O=C(NCc1ccncc1)C1CCCN(S(=O)(=O)c2ccc(Br)cc2)C1 (stereo unspecified)	30.7% (active)
CC(C)C[C@H](NC(=O)NCCc1ccc(Cl)cc1)C(=O)O	-5.99%
CCn1nnnc1SCC(=O)c1ccc(C)cc1C	7.37%

SMILES	enhancement
Cc1cccc(-c2nnc(SCC(=O)N3CCCc4ccccc43)o2)c1	-6.5%
COc1ccc(NC(=O)C2CCCN(S(=O)(=O)c3cccc4nonc34)C2)cc1Cl (stereo unspecified)	-6.01%
COc1cccc(C(=O)NCCSc2ccc(Br)cc2)c1	31.9% (active)
COc1ccccc1N1CCN(C(=O)C2Cc3ccccc3CN2C(=O)c2ccco2)CC1 (stereo unspecified)	6.6%
COc1ccc(Nc2ncc3c(n2)CCN(C(=O)OC(C)(C)C)C3)cc1	2.63%
CCOc1cc(CN2CCCC(CO)(Cc3ccc(F)cc3F)C2)ccc1OC (stereo unspecified)	45.4% (active)
CC1CCN(CC(=O)c2c[nH]c3ccccc23)CC1	38% (active)
CN(C)S(=O)(=O)c1cccc(NC(=O)COc2ccc3ccccc3c2)c1	-1.36%
O=C(Cn1nc(Cc2cccnc2)c2ccccc2c1=O)NCC1COc2ccccc2O1 (stereo unspecified)	0.892%
COc1ccccc1-c1nnc(SCC(N)=O)o1	0.976%
O=c1[nH]c2cccnc2n(CCNc2ncc(C(F)(F)F)cc2Cl)c1=O	48.4% (active)
O=S(=O)(c1ccc2c(c1)OCCCO2)N1CCN(S(=O)(=O)c2c(F)cccc2F)CC1	2.65%
CCCCN(C(=O)c1ccc2ccccc2c1)c1c(N)n(CCCC)c(=O)[nH]c1=O	-1.43%
O=C(Nc1ccccc1N1CCN(C(=O)c2ccccc2)CC1)c1ccco1	7.38%
CCCc1cc(=O)[nH]c(SCC(=O)N2C(C)CCCC2C)n1 (stereo unspecified)	6.92%
COc1ccccc1-c1nnc(C2CCN(C(=O)c3ccc(Cl)cc3)CC2)o1	49.9% (active)
Cc1ccc(OC(=O)CSc2nnc(-c3cccs3)o2)cc1	-4.22%
CN1CCN(S(=O)(=O)c2ccc(N3CCN(S(=O)(=O)c4cccs4)CC3)nc2)CC1	39.6% (active)
CCc1nc2ccccc2c(C(=O)OC2CCCCC2=O)c1C (stereo unspecified)	-2.51%
CCOc1ccc(CNC(=O)c2ccc3nc(CC)c(CC)nc3c2)cc1OC	1.32%
COC(=O)/C(C#N)=C/c1occc1C	32.7% (active)
N#Cc1nc(Nc2cccc(Cl)c2)nc(NC2CCCC2)n1	-7.23%
